The campaign covered roughly 16,000 compounds. About 5,700 (36%) were called active. Not shown: some 24% with an inconclusive outcome. The list shows a part of the results. Values without a mark were called inactive. The call rests on the fitted dose curve; in most records, active means well fitted curve in the direction sought with a large enough effect; inconclusive means small, poorly fitted or top-dose-only effect, or effect the other way; inactive means no such curve, though single readings can be large or run the other way.
These molecules were tested against Cytochrome P450 1A2 (Homo sapiens) (UniProt P05177) (assay: Cytochrome panel assay with activity outcomes). Settings: recombinant CYP, pro-luciferin dealkylation, luminescence, p450-cyp1a2; series mostly up to 57.1 µM; activity, negative = inhibition: at the top concentration.
Sequence of Cytochrome P450 1A2 (Homo sapiens) (P05177 whole entry, looked up): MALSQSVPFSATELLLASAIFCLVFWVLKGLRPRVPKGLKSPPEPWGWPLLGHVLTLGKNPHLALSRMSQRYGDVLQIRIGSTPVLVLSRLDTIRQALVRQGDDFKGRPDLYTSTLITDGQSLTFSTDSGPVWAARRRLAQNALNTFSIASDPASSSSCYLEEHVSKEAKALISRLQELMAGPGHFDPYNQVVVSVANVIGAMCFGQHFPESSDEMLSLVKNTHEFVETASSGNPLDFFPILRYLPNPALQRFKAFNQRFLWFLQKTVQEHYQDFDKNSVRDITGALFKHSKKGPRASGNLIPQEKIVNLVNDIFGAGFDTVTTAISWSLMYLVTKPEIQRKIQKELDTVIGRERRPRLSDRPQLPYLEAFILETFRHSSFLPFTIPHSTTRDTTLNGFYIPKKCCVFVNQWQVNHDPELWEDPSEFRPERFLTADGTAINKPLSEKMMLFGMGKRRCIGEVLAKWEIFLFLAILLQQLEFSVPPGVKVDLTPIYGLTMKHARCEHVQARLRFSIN
In the case of `O=C(Nc1ccccc1)N1CC2(CCN(C(=O)c3ccco3)CC2)C1`, the “activity, negative = inhibition” value is reported as 6.85%. With `CN(C)C(=O)c1ccc(-c2cncnc2NCCN2CCOCC2)cc1` the “activity, negative = inhibition” value was -17.9%. For `FC(F)(F)c1ccccc1-c1nccc(NCc2cccs2)n1`, the AC50 was 1.26 µM (active). In the case of `Cc1ccc(Cn2ccc(NC(=O)c3cc4nc(-c5ccco5)cc(C(F)(F)F)n4n3)n2)cc1`, the “activity, negative = inhibition” value is reported as -7.6%. For `COC(=O)[C@H](C)NC(=O)[C@@H](C)CO`, the activity, negative = inhibition was -7.75% [at 11.4 µM]. In the case of `O=C(O)/C(=C\c1ccccc1)c1ccccc1`, the “activity, negative = inhibition” value is reported as -20.8% [at 11.4 µM]. With `CC(C)(C)c1nnc(NC(=O)c2cc(-c3ccccc3)nc3ccccc23)s1` the “activity, negative = inhibition” value was -27.9%. In the case of `CC(=O)N1CCC2(CC1)CN(Cc1ccccc1)C2`, the “activity, negative = inhibition” value is reported as 3.64%. Molecule `O=C(O)c1c2c(c(O)c3c1CN(C1CCCCC1)CO3)OCN(C1CCCCC1)C2` has an activity, negative = inhibition of 3.18% [at 11.4 µM]. For `c1ccc(-c2n[nH]c(-c3ccccc3)c2-c2nc3ccccc3[nH]2)cc1`, the AC50 was 8.91 µM (active). `CCOC(=O)CSc1nc2ccccc2c(=O)n1CC1CCC(C(=O)NCc2ccco2)CC1` (stereo unspecified) was tested, and the “activity, negative = inhibition” value was 3.61%. With `COCCNC(=O)c1ccc2c(c1)ncn2-c1ccc(F)c(F)c1` the AC50 was 15.8 µM (active). `O=C(NCCN1CCN(C(=O)C(c2ccccc2)c2ccccc2)CC1)C(=O)Nc1ccccc1` was tested, and the “activity, negative = inhibition” value was -23%. In the case of `CSCC[C@@H]1NC(=O)C/C=C\[C@@H](C)COC(=O)[C@H](C)COC1=O`, the “activity, negative = inhibition” value is reported as -2.99% [at 11.4 µM]. `CN(C)CCCCN1CCc2c(n(C)c3ccccc23)C1=O` showed an activity, negative = inhibition of -14.1% [at 2.29 µM]. With `O=C(NCc1cccc(C(F)(F)F)c1)c1cc(Cl)cc(Cl)c1` the AC50 was 12.6 µM (active). `O=C(Nc1cccc(Cl)c1Cl)c1snnc1-c1ccccc1` was tested, and the AC50 was 1.26 µM (active). For `CCC[C@H]1C(=O)N2C(N(C)C)=Nc3ccc(C)cc3N2C1=O`, the AC50 was 1.58 µM (active). In the case of `Cc1ccccc1OCC(=O)Nc1sc(C(=O)Nc2cccc(C)c2C)c(C)c1C#N`, the “activity, negative = inhibition” value is reported as 7.9%. In the case of `CCC[C@@H]1C[C@@]1(CCC)C(NC(=O)c1ccccc1)c1cccc(Cl)c1` (stereo partly specified), the AC50 is reported as “inactive”. For `C#CCCCO/N=C1/C[C@@H](O)[C@@H](O)[C@@H]2[C@@H]3C(=O)N(C4CCCCC4)C(=O)[C@H]3CC[C@H]12`, the activity, negative = inhibition was 7.63% [at 11.4 µM]. `c1ccc(Nc2nc(-c3ccc4c(c3)OCO4)nc3ccccc23)cc1` was tested, and the AC50 was 1.26 µM (active). `COCCn1c(=O)c(-c2cc(F)cc(F)c2)nc2cnc(Oc3cccc(Cl)c3)nc21` was tested, and the AC50 was 5.01 µM (active). In the case of `CN1CCN(c2ncc3nc(-c4ccc(F)cc4)c(=O)n(C4CC4)c3n2)CC1`, the AC50 is reported as 12.6 µM (active). For `O=c1[nH][nH]c(C(F)(F)F)c1C=Nc1ccccc1Cl`, the AC50 was 14.1 µM (active). With `Cc1ccccc1N1CCN(C(=O)c2ccccc2NC(=O)/C=C\C(=O)O)CC1` the “activity, negative = inhibition” value was 0.682%. `CC(=O)Oc1cc(C(F)(F)F)ccc1C(=O)O` gave an activity, negative = inhibition of -7.55% [at 25.6 µM]. For `O=C(Nc1cccc(F)c1)/C(=C\c1ccco1)NC(=O)c1cccs1`, the AC50 was 4.47 µM (active). For `O=C1C[C@H]2C(=O)[C@@H]1[C@@H](C(=O)O)[C@H]2C(=O)O`, the “activity, negative = inhibition” value was -11% [at 11.4 µM]. With `NC(N)=NC(N)=Nc1ccccc1` (tested in a mixture with another compound) the AC50 was 3.16 µM (active). For `C[N+](C)(C)c1ccc([C@H](N)C(=O)O)cc1`, the activity, negative = inhibition was -19.7% [at 11.4 µM]. For `CCOC(=O)C1=C(N)n2c(s/c(=C/c3ccccc3)c2=O)=C(C(=O)OCC)C1c1ccccc1` (stereo unspecified), the “activity, negative = inhibition” value was -10.3%. `O=C(O)[C@@H](Cc1c[nH]c2ccccc12)C(=O)NO` gave an activity, negative = inhibition of -20.4% [at 11.4 µM]. For `CNC(=S)N1CCN(c2cccc(OC)c2)CC1`, the AC50 was 15.8 µM (active). In the case of `COc1ccc(Nc2ncnc3sc(-c4ccccc4)cc23)cc1`, the AC50 is reported as 0.891 µM (active). `COC(=O)Cn1cc(/C=N/NC(=O)c2ccc(C#N)cc2F)c2ccccc21` was tested, and the AC50 was 3.55 µM (active). `C=CC[C@@H]1C=C[C@@H](O/N=C\c2ccc(C(=O)N3[C@H](c4ccc(C)cc4)[C@@H](C)CC[C@H]3C(=O)OC)cc2)[C@@H](CO)O1` showed an activity, negative = inhibition of -12.6% [at 11.4 µM]. In the case of `FC(F)(F)c1ccc(N2CCOCC2)c(Nc2nc3ccccc3n3cnnc23)c1`, the AC50 is reported as 6.31 µM (active). For `CCOc1ccc(C2=[N+]([O-])C(C)(C)N(O)C2(C)C)cc1`, the “activity, negative = inhibition” value was 4.46%. In the case of `CCn1c(-c2ccccc2Cl)nn(CC(=O)Nc2ccccc2OC)c1=S`, the “activity, negative = inhibition” value is reported as -20.3%. `CC(C)N1CCN(c2ccncc2S(=O)(=O)N2CCCCC2)CC1` gave an activity, negative = inhibition of -16.9% [at 2.29 µM]. For `COc1ccc(N2C(=O)CCC(C(=O)O)C2c2ccc(F)cc2)cc1` (stereo unspecified), the “activity, negative = inhibition” value was 3.19%. In the case of `COC(=O)C1=C(C)NC(C)=C(C(=O)OCCSc2ccccc2)[C@@H]1C`, the AC50 is reported as 0.794 µM (active). `COc1ccccc1OCC(=O)N/N=C1/SCC(=O)N1Cc1ccccc1` was tested, and the AC50 was 5.01 µM (active). `Cc1ccc(/C=N/NC(=O)c2cccs2)cc1[N+](=O)[O-]` was tested, and the AC50 was 2.24 µM (active). In the case of `Cc1nnsc1SC(C)C(=O)O` (stereo unspecified), the “activity, negative = inhibition” value is reported as 4.28%. For `COc1ccc(S(=O)(=O)N2CCC[C@H]2C(=O)NC2=NCCS2)cc1`, the “activity, negative = inhibition” value was -24.4%. `CC(CC(=O)O)(CC(=O)O)C(=O)O` was tested, and the “activity, negative = inhibition” value was -5.85% [at 11.4 µM]. In the case of `C=CC1=C[C@@H](O)C2OC2C12OCCCO2` (stereo partly specified), the “activity, negative = inhibition” value is reported as -8.77% [at 11.4 µM]. In the case of `CN1CCc2cc(NC(=O)Nc3cccnc3)ccc21`, the AC50 is reported as 0.0794 µM (active). With `NC(N)=NC(N)=Nc1ccccc1` the AC50 was 31.6 µM (active). `CC(C)Cc1nnc(NC(=O)c2ccc([N+](=O)[O-])cc2)s1` was tested, and the “activity, negative = inhibition” value was -16.6%. In the case of `O=P(O)(O)O[C@@H]1O[C@H](CO)[C@@H](O)[C@H](O)[C@@H]1O`, the activity, negative = inhibition is reported as -16.5% [at 11.4 µM]. With `O=C1C=C(NCCN2CCOCC2)CC(c2ccccc2)C1` (stereo unspecified) the “activity, negative = inhibition” value was -25.1%. For `Cc1cc2nc(C)n(CCCN)c2cc1C`, the AC50 was 12.6 µM (active). With `NC(Cc1ccccc1)=NCC(=O)O` the activity, negative = inhibition was -5.52% [at 11.4 µM].

— PubChem BioAssay AID1851 (National Center for Advancing Translational Sciences (NCATS), 2009)
On the % scale 0 is the no-effect control and ±100 the full control effect.
